According to PubChem BioAssay AID1159580 (chemical genetic matrix, 2015):
Several values for one entry are separate records, joined by “and”; a condition that tells them apart may be missing. Equal entries are not always repeated. Screen size: about 5,500 compounds; about 2,000 (36%) were called active. About 18% were inconclusive and are not listed. No stated cut-off is given here; in the data, active means normalized growth mostly below about 0.91 (no sharp cut-off); inconclusive means no clear call, values can overlap the other calls; inactive means mostly above about 0.92. This is one part of the list.

Test: chemical genetic growth profiling, strain panel (AID 1159580);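 further: tested at 20 µM; growth read once vehicle control cultures reached saturation at 30 °C; 1 = growth at the plate median or of vehicle wells; lower values mean less growth of the strain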
Conditions: S. cerevisiae deletion strains, growth OD

Measured: normalized growth

C=NC(C(=O)NC1C(=O)N2C1SC(C)(C)C2C(=O)O)c1ccccc1 (configuration not stated)
inactive: locus YAL013W, strain DEP1, active compounds read low 1.01 | locus YAL021C, strain ccr4, active compounds read low 0.991 | locus YAL026C, strain drs2, active compounds read low 0.994 | locus YAL030W, strain snc1, active compounds read low 1 | locus YBL061C, strain skt5, active compounds read low 1.02 | locus YBR009C, strain hhf1, active compounds read low 0.994 | locus YBR021W, strain FUR4, active compounds read low 0.999 | locus YBR023C, strain chs3, active compounds read low 0.995 | locus YBR171W, strain sec66, active compounds read low 1.02 | locus YBR229C, strain ROT2, active compounds read low 1 | locus YBR231C, strain swc5, active compounds read low 1.02 | locus YBR279W, strain paf1, active compounds read low 1 | locus YCL011C, strain gbp2, active compounds read low 0.989 | locus YCL016C, strain dcc1, active compounds read low 0.986 | locus YCL029C, strain bik1, active compounds read low 1.02 | locus YCL061C, strain MRC1, active compounds read low 0.991 | locus YCL069W, strain vba3, active compounds read low 1.01 | locus YCR088W, strain abp1, active compounds read low 1 | locus YDL005C, strain med2, active compounds read low 0.998 | locus YDL035C, strain GPR1, active compounds read low 1.01 | locus YDL040C, strain nat1, active compounds read low 1.01 | locus YDL074C, strain BRE1, active compounds read low 0.986 | locus YDL101C, strain DUN1, active compounds read low 1.01 | locus YDL134C, strain PPH21, active compounds read low 1.01 | locus YDL185W, strain tfp1, active compounds read low 1.01 | locus YDL192W, strain arf1, active compounds read low 1.01 | locus YDR001C, strain nth1, active compounds read low 0.989 | locus YDR069C, strain doa4, active compounds read low 1.03 | locus YDR101C, strain arx1, active compounds read low 1 | locus YDR137W, strain rgp1, active compounds read low 1.01 | locus YDR150W, strain NUM1, active compounds read low 1.01 | locus YDR159W, strain sac3, active compounds read low 1.07 | locus YDR162C, strain NBP2, active compounds read low 1.03 | locus YDR195W, strain ref2 1 | locus YDR297W, strain sur2, active compounds read low 1.03 | locus YDR318W, strain mcm21, active compounds read low 1.02 | locus YDR334W, strain swr1, active compounds read low 1 | locus YDR335W, strain msn5, active compounds read low 0.983 | locus YDR388W, active compounds read low 1 | locus YDR392W, strain spt3, active compounds read low 0.867 | locus YDR502C, strain sam2, active compounds read low 1.02 | locus YEL003W, strain gim4, active compounds read low 1 | locus YEL037C, strain rad23, active compounds read low 0.994 | locus YEL061C, strain CIN8 (second series), active compounds read low 0.995 | locus YEL061C, strain CIN8, active compounds read low 1 | locus YER015W, strain faa2, active compounds read low 0.978 | locus YER016W, strain bim1, active compounds read low 1.01 | locus YER110C, active compounds read low 1.01 | locus YER111C, strain swi4, active compounds read low 1 | locus YER155C, strain BEM2 (second series), active compounds read low 1.03 | locus YER155C, strain BEM2, active compounds read low 1 | locus YER167W, strain BCK2, active compounds read low 1.02 | locus YFR010W, strain ubp6, active compounds read low 0.993 | locus YGL078C, strain dbp3, active compounds read low 1 | locus YGL086W, strain mad1, active compounds read low 1.02 | locus YGL167C, strain pmr1, active compounds read low 0.992 | locus YGL173C, strain kem1, active compounds read low 1.01 | locus YGL227W, strain vid30, active compounds read low 0.996 | locus YGL240W, strain doc1, active compounds read low 1.04 | locus YGL248W, strain PDE1, active compounds read low 1.02 | locus YGL253W, strain hxk2, active compounds read low 1.01 | locus YGR078C, strain PAC10, active compounds read low 1.01 | locus YGR135W, strain pre9, active compounds read low 1.01 | locus YGR229C, strain SMI1, active compounds read low 0.977 | locus YGR252W, strain gcn5, active compounds read low 1.07 | locus YHR013C, strain ard1, active compounds read low 0.973 | locus YHR027C, strain rpn1, active compounds read low 0.992 | locus YHR030C, strain SLT2, active compounds read low 1.01 and 1 | locus YHR079C, strain IRE1 (second series), active compounds read low 1.01 | locus YHR079C, strain IRE1, active compounds read low 1 | locus YHR094C, strain hxt1, active compounds read low 1.01 | locus YHR129C, strain ARP1, active compounds read low 1.01 | locus YHR142W, strain chs7, active compounds read low 0.994 | locus YHR200W, strain rpn10, active compounds read low 1.03 | locus YIL066C, strain RNR3, active compounds read low 1.01 | locus YIL073C, strain SPO22, active compounds read low 1.07 | locus YIL125W, strain kgd1, active compounds read low 1.01 | locus YIR030C, strain dcg1, active compounds read low 1.02 | locus YJL092W, strain hpr5, active compounds read low 0.994 | locus YJL095W, strain BCK1 (second series), active compounds read low 1 | locus YJL095W, strain BCK1, active compounds read low 1.01 and 0.995 | locus YJL115W, strain asf1, active compounds read low 0.973 | locus YJL129C, strain trk1, active compounds read low 0.991 | locus YJL134W, strain LCB3, active compounds read low 1.01 | locus YJL154C, strain vps35, active compounds read low 1 | locus YJL164C, strain tpk1, active compounds read low 0.977 | locus YJL166W, strain qcr8, active compounds read low 1.02 | locus YJL168C, strain set2, active compounds read low 1.01 | locus YJL187C, strain SWE1 (second series), active compounds read low 1.01 | locus YJL187C, strain SWE1, active compounds read low 1.02 | locus YJR043C, strain POL32, active compounds read low 0.992 | locus YJR066W, strain TOR1, active compounds read low 0.988
